Abeta rescue: compounds reversing amyloid beta toxicity in yeast | yeast expressing A-beta42, growth rescue, OD600, 48 h; response scale: 0% DMSO, 100% iron-clioquinol control | Potency, µM (highest dose often 46.1 µM), usual class: activators | 410,000 compounds, 0.063% hits; note: potency is the fitted concentration of half-maximal effect; nearly all actives have a fitted effect of over 55% in size
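Growth rescue measured by 600 nm absorbance after 48 h yeast culture at 30 C with compound. Values normalized between DMSO and an equimolar ferric chloride plus clioquinol control.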
FUS suppressor: suppressors of FUS proteinopathy in yeast; 390,000 compounds, 0.24% hits; S. cerevisiae FUS-expressing, growth rescue, OD600, 24 h; Potency, µM (doses to about 76.6 µM), most hits filed as activators;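 note: potency is the fitted concentration of half-maximal effect; plate controls were DMSO vehicle for no effect and reference control for full effect; nearly all actives have a fitted effect of over 55% in size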
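Yeast expressing FUS under galactose induction, OD 0.005 in 2% galactose medium; compounds in a dilution series, 24 h at 30C. Growth rescue by absorbance at 600 nm; CP55940 positive control, DMSO negative.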
TDP43 rescue: TDP-43 toxicity inhibition in yeast. TDP-43 expressing yeast growth rescue, BacTiter-Glo, 24 h. 410,000 compounds, 1.8% hits. Potency, µM (doses to about 46.1 µM), inactives show at the highest dose growth rescue (activation), most hits filed as activators; note: potency is the fitted concentration of half-maximal effect; % of control where 0% means no effect; nearly all actives have a fitted effect of over 50% in size
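Yeast cells expressing TDP-43 under galactose induction are exposed to compounds for 24 hr at 30 deg C. BacTiter-Glo luminescence measures growth, so protective compounds score as activators.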
Mm-Cpn inhibitor: M. maripaludis TRiC chaperonin inhibition. 330,000 compounds, 0.031% hits. Potency, µM (doses to about 76.9 µM), inactives show top-dose activity, negative = inhibition, hits mostly inhibitors. AID 504842. purified Mm-Cpn ATPase, ADP Transcreener TR-FRET; note: potency is the fitted concentration of half-maximal effect; % is set by controls: 0 for no effect and ±100 for the full control effect; nearly all actives have a fitted effect of over 80% in size
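Compound-treated chaperonin, 25 nM final, turns over 10 uM ATP at 37°C for 30 min following a 10 min preincubation; ADP generated competes with ADP-d2 for Eu-cryptate antibody, lowering FRET.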
aSyn yeast inh: inhibitors of alpha-synuclein toxicity in yeast | Potency, µM (titrated, usually from 46.1 µM), inactives show at the highest dose growth rescue (activation), hits mostly activators | Yeast expressing alpha-synuclein, growth rescue, BacTiter-Glo, 24 h | 370,000 compounds, 0.14% hits; note: potency is the fitted concentration of half-maximal effect; % of control where 0% means no effect; nearly all actives have a fitted effect of over 65% in size
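Rescue of yeast growth: cells expressing toxic alpha-synuclein, induced in galactose at OD600 0.02, incubated with compound 24 h at 30 C. ATP luminescence quantified growth; inhibitors of toxicity appear as activators.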
CCT modulator: cytosolic chaperonin activity modulation; purified chaperonin ATPase assay, HTRF ADP detection, 30 min; 360,000 compounds, 0.3% hits; activity change, % (no concentration beside the values), hits read low; AID 651819; in the data active = activity change below about -30%; note: % is set by controls: 0 for no effect and ±100 for the full control effect
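Enzyme 40 or 20 nM (batch-dependent) in Tris pH 7.4/KCl/MgCl2/DTT; cpd 76 uM single point; ATP 10 uM; 30 min 37 °C; Transcreener ADP HTRF detection, 30 min RT; ratio 665/615.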
* marks the source's active call; other numbers are inactive results. Shown are actives, neighbours in structure and some others; about 2.3% of the full set was active somewhere. Unless noted, calls come from the whole dose curve; as a rule, active = well fitted curve in the direction sought with a large enough effect; inconclusive = small, poorly fitted or top-dose-only effect, or another doubt; inactive = no such curve, though single readings can be large; an effect the other way counts as inactive or inconclusive.

What do the screens show for `COc1ccccc1CN1CCCC(C(=O)c2ccccc2SC)C1` (stereo not drawn)?
Abeta rescue: inactive; FUS suppressor: inactive; TDP43 rescue: 8.4%; Mm-Cpn inhibitor: 0.1%; aSyn yeast inh: 0.2%; CCT modulator: -2.4

Results for COC(=O)C1=C(c2ccc(Cl)c(C(F)(F)F)c2)C[C@@H]2CC[C@H]1N2C(=O)NCCOc1ccccc1 ?
Abeta rescue: inactive; FUS suppressor: 22.4µM*; TDP43 rescue: 22.4µM*; Mm-Cpn inhibitor: 0.9%; aSyn yeast inh: 1.5%; CCT modulator: -1.0

How did O=C(NCCc1ccccc1)[C@@H]1CC=C[C@@H]2CCN(Cc3ccc(Cl)c(Cl)c3)C(=O)[C@@H]21 do in these assays?
Abeta rescue: inactive; FUS suppressor: inactive; TDP43 rescue: inconclusive; aSyn yeast inh: inconclusive; CCT modulator: -0.1

How did O=C(NCc1ccc(Cl)cc1)C1CCCN(C(=O)c2cnn(-c3ccc(F)cc3)c2-n2cccc2)C1 (stereo not drawn) do in these assays?
Abeta rescue: inactive; FUS suppressor: inconclusive; TDP43 rescue: inconclusive

Results for c1ccc2c(c1)CSc1ccccc1N2 ?
Abeta rescue: inactive; FUS suppressor: inactive; TDP43 rescue: 20µM*; aSyn yeast inh: -5.3%; CCT modulator: -1.5

How did Cc1ccc(NC(=O)CCSc2nnc(Cc3ccccc3)o2)cc1 do in these assays?
Abeta rescue: inactive; TDP43 rescue: 17.8µM*; Mm-Cpn inhibitor: 1.0%; aSyn yeast inh: 5.2%; CCT modulator: -2.0

How did CC(=O)Nc1ccc(OC(=O)N2CCN(/[N+]([O-])=N/Oc3ccc([N+](=O)[O-])cc3[N+](=O)[O-])CC2)cc1 do in these assays?
aSyn yeast inh: -29.4%

What do the screens show for `N#CC1c2ccccc2C=CN1C(=O)c1ccc(N(CCCl)CCCl)cc1` (stereo not drawn)?
Abeta rescue: inactive; FUS suppressor: inactive; TDP43 rescue: 1.5%; aSyn yeast inh: 7.94µM*; CCT modulator: -4.1

What do the screens show for `O=C1NC(=O)N(c2ccccc2)C(=O)/C1=C/C=C/c1ccco1`?
Abeta rescue: inactive; FUS suppressor: inactive; TDP43 rescue: 7.3%; Mm-Cpn inhibitor: -1.5%; aSyn yeast inh: 3.7%; CCT modulator: 1.6

How did O=[N+]([O-])c1ccc(O)c([N+](=O)[O-])c1 do in these assays?
Abeta rescue: inactive; FUS suppressor: inactive; TDP43 rescue: -92.2%; aSyn yeast inh: 3.2%; CCT modulator: -0.4

How did CC1(C)C(C(=O)N2CCN(c3ccc(Cl)cc3)CC2)C1(C)C do in these assays?
Abeta rescue: inactive; FUS suppressor: inactive; TDP43 rescue: inconclusive; Mm-Cpn inhibitor: 0.7%; aSyn yeast inh: 11.5%; CCT modulator: -2.1

Results for CN1CCC2(CC1)c1ccccc1-c1ccccc12 ?
Abeta rescue: inactive; FUS suppressor: inactive; TDP43 rescue: 1.9%; aSyn yeast inh: -0.4%; CCT modulator: -4.4

How did CCCc1cc(N2CCN(c3cccc(C)c3C)CC2)n2cnnc2n1 do in these assays?
Abeta rescue: inactive; FUS suppressor: inactive; TDP43 rescue: 15.8µM*

What do the screens show for `CC(=O)c1ccc2c(c1)C1C(Cl)C(Sc3ccccc3[N+](=O)[O-])CC1C(c1ccccc1)N2` (stereo not drawn)?
Abeta rescue: inactive; FUS suppressor: 39.8µM*; TDP43 rescue: -3.7%; Mm-Cpn inhibitor: 0.3%; aSyn yeast inh: -8.3%; CCT modulator: -1.6

How did O=c1[nH]c2ccccc2n1C1CCN(C(c2cccs2)c2nnnn2Cc2ccccc2)CC1 (stereo not drawn) do in these assays?
Abeta rescue: inactive; FUS suppressor: inconclusive; TDP43 rescue: 20.8%; aSyn yeast inh: 4.6%; CCT modulator: -0.3

Results for COC(=O)C1=C(c2ccc(OC(F)(F)F)cc2)C[C@@H]2CC[C@H]1N2C(=O)NCCOc1ccccc1Cl ?
Abeta rescue: inactive; FUS suppressor: inconclusive; TDP43 rescue: 28.2µM*; Mm-Cpn inhibitor: -1.2%; aSyn yeast inh: 10.3%; CCT modulator: -1.4

What do the screens show for `C[C@H]1O[C@@H](O[C@H]2[C@@H](O)C[C@@H](O[C@H]3[C@@H](O)C[C@H](O[C@H]4CC[C@@]5(C)[C@H](CC[C@@H]6[C@@H]5CC[C@]5(C)[C@@H](C7=CC(=O)OC7)CC[C@]65O)C4)O[C@@H]3C)O[C@@H]2C)C[C@H](O)[C@@H]1O`?
aSyn yeast inh: 1.7%

How did COc1ccc2c(c1)c(C(=O)O)c(C)n2CC(C)C do in these assays?
Abeta rescue: inactive; FUS suppressor: inactive; TDP43 rescue: 4.5%; Mm-Cpn inhibitor: -1.3%; aSyn yeast inh: 15.1%; CCT modulator: 0.8

What do the screens show for `Cc1ccc(S(=O)(=O)N(C)C[C@H]2Oc3ncc(Br)cc3C(=O)N([C@H](C)CO)C[C@@H]2C)cc1`?
Abeta rescue: inactive; FUS suppressor: inconclusive; TDP43 rescue: 0.0%; aSyn yeast inh: inconclusive; CCT modulator: -1.1

What do the screens show for `CC12CCC3C(CCC4CC(=O)C(C(O)C(F)(F)F)CC43C)C1CCC2O` (stereo not drawn)?
Abeta rescue: inactive; FUS suppressor: inactive; TDP43 rescue: 14.1µM*; aSyn yeast inh: 14.0%; CCT modulator: -2.3

How did CC12CC(=O)C3C(CCC4CC=CCC43C)C1CCC2=O (stereo not drawn) do in these assays?
Abeta rescue: inactive; TDP43 rescue: 10µM*; aSyn yeast inh: 8.8%; CCT modulator: -8.9

How did Oc1ccc(Cl)cc1Sc1cc(Cl)ccc1O do in these assays?
Abeta rescue: inactive; FUS suppressor: inactive; TDP43 rescue: -92.3%; aSyn yeast inh: -36.3%; CCT modulator: -0.2

What do the screens show for `O=C(Oc1ccc2ccccc2c1)c1ccco1`?
Abeta rescue: inactive; FUS suppressor: inactive; TDP43 rescue: 11.2µM*; Mm-Cpn inhibitor: -3.6%; aSyn yeast inh: -8.1%; CCT modulator: -0.8

Results for CN(Cc1cccc(-c2ccncc2)c1)C(=O)Oc1ccccc1Cl ?
Abeta rescue: inactive; FUS suppressor: inactive; TDP43 rescue: 27.5%; aSyn yeast inh: -4.6%; CCT modulator: -0.4

What do the screens show for `C[C@]12CCC3[C@@H](CC[C@@H]4C[C@H](O)CC[C@]34C)[C@@H]1CCC2=O` (stereo partly drawn)?
Abeta rescue: inactive; FUS suppressor: inactive; TDP43 rescue: inconclusive; Mm-Cpn inhibitor: 0.4%; aSyn yeast inh: 3.1%; CCT modulator: -1.5

Results for Nc1ccc(Br)cc1C(=O)c1ccccc1 ?
Abeta rescue: inactive; FUS suppressor: inactive; TDP43 rescue: 15.8µM*; Mm-Cpn inhibitor: 0.9%; aSyn yeast inh: inconclusive; CCT modulator: 0.5
